# Source: ChEMBL document CHEMBL3988442, “University of Dundee, Small-Polar-MMV Screening Library” (2021)
# Hit rate of the full screen: of about 69,000 compounds, about 1,000 (1.4%) showed an effect of 50% or more. Only a selection was taken, and strong results are over-represented in it overall.
# Tested on: Leishmania donovani
# Experiment: Leishmania intramacrophage assay
# Format: functional, organism-based
# Design: scale not given: in the data most compounds retested in dose-response had high values
structure (smiles),measurement,setting,value
CC(C)NC(=O)[C@@H]1C[C@@H](N)CN1C(=O)CCSCc1ccccc1,Percent Effect,"30.3 µM, […]",17.42%
CCC[C@H]1CN(CCS(C)(=O)=O)C[C@@H]1NC(=O)c1cc(CC)on1,Percent Effect,"30.3 µM, […]",-7.054%
CCS(=O)(=O)NCC1OCCc2cn(CCOC)nc21 (stereo not given),Percent Effect,"30.3 µM, […]",22.39%
CNc1nc(CNC(=O)Nc2cccc(COCCOC(C)C)c2)cs1,Percent Effect,"30.3 µM, […]",10.56%
Cc1cc(O)n2nc(C3CCN(C(=O)c4ccccn4)CC3)cc2n1,Percent Effect,"30.3 µM, […]",-30.04%
O=C(NCCCn1cncn1)N1CCCCCC1,Percent Effect,30 µM,20.62%
CCS(=O)(=O)NCCNC(=O)c1cc(Cl)c2c(c1)OCCCO2,Percent Effect,"30 µM, 30.03 µM",35.29%
COc1cccc2c1OCCCN(Cc1ncccc1C(=O)O)C2,Percent Effect,"30.3 µM, […]",-9.577%
CN(CCCOc1ccccc1)C(=O)CN1CCc2cncnc2C1,Percent Effect,"30 µM, 30.03 µM",6.848%
N[C@@H]1CC[C@@H](NC(=O)c2ccccc2OC(F)(F)C(F)F)C1,Percent Effect,"30.3 µM, […]",-30%
Cc1noc([C@]23COC[C@H]2CN(C(=O)Cc2ccsc2)C3)n1,Percent Effect,"30.3 µM, […]",57.44%
CCOCC(=O)N1C[C@@H]2COC[C@]2(c2nc(C)no2)C1,Percent Effect,"30.3 µM, […]",46.85%
Cc1noc([C@]23COC[C@H]2CN(C(=O)COC2CCCC2)C3)n1,Percent Effect,"30.3 µM, […]",14.27%
O=C(O)C(F)(F)F.c1cc(CN2CCC3(CCOCC3COCC3CC3)CC2)co1 (stereo not given),Percent Effect,"30.3 µM, […]",12%
Fc1cccc(N2CCCC3(CN(Cc4nccs4)CCO3)C2)c1.O=C(O)C(F)(F)F.O=C(O)C(F)(F)F (stereo not given),Percent Effect,"30.3 µM, […]",41.24%
Fc1cccc(N2CCCC3(C2)CN(c2ncccn2)CCO3)c1.O=C(O)C(F)(F)F.O=C(O)C(F)(F)F (stereo not given),Percent Effect,"30 µM, 30.03 µM",0.139%
c1cncc(C2=NOC3(CCN(Cc4c[nH]c5ccccc45)CC3)C2)c1,Percent Effect,"30.3 µM, […]",11.25%
c1ccc(C2=NOC3(CCN(Cc4c[nH]c5ccccc45)CC3)C2)cc1,Percent Effect,"30.3 µM, […]",96.36%
CC(C)C1=NOC2(CCN(Cc3c[nH]c4ccccc34)CC2)C1,Percent Effect,"30.3 µM, […]",1.888%
CN(C(=O)c1ccc(S(=O)(=O)NC(C)(C)C)cc1)C1(C#N)CCC1,Percent Effect,"30.3 µM, […]",6.383%
CC(C)=CCN1CCC(c2nnc(CN3CCN(C)CC3)n2C)CC1,Percent Effect,"30.3 µM, […]",50.84%
CN1CCN(Cc2nnc(C3CCN(CC4CC4)CC3)n2C)CC1,Percent Effect,"30 µM, 30.03 µM",36.3%
CN1CCC(c2nnc(CN3CCC(O)CC3)n2C)CC1,Percent Effect,"30 µM, 30.03 µM",13.07%
CCc1sc(-c2nnc(CNC(C)Cn3cccn3)o2)cc1C (stereo not given),Percent Effect,"30.3 µM, […]",-1.714%
O=C(c1cnc(Nc2ccccc2)nc1)N1CCC(O)(CO)CC1,Percent Effect,"30.3 µM, […]",-16.52%
c1ccc(Cn2cccn2)c(CNCc2cnc(N3CCCC3)nc2)c1,Percent Effect,"30.3 µM, […]",54.07%
CC(Cn1cccn1)NCc1cnc(N2CCCC2)nc1 (stereo not given),Percent Effect,"30.3 µM, […]",6.002%
c1cnn(CCNCc2cnc(N3CCCC3)nc2)c1,Percent Effect,"30.3 µM, […]",36.96%
O=C(O)C(F)(F)F.O=C(O)C(F)(F)F.c1coc(CN2CCCn3c(CN4CCOCC4)nnc3C2)c1,Percent Effect,"30.3 µM, […]",2.025%
O=c1ccc(-c2cccs2)nn1CN1CCN(c2ccccn2)CC1,Percent Effect,"30.3 µM, […]",5.805%
CCN(CC)CCNS(=O)(=O)c1cccc(CSC)c1,Percent Effect,"30.3 µM, […]",-28.14%
CCNS(=O)(=O)c1cccc(CSC)c1,Percent Effect,"30.3 µM, […]",64.35%
CSCc1cccc(S(=O)(=O)NCCO)c1,Percent Effect,"30.3 µM, […]",7.47%
O=C(NCc1ccccn1)NC1CCOc2ccccc21 (stereo not given),Percent Effect,"30 µM, 30.03 µM",24.88%
Cc1cc(CN(C)C(=O)c2ccc(F)cc2F)no1,Percent Effect,"30.3 µM, […]",-6.199%
Cc1ccc(CN2CCC(c3cnccn3)CC2)s1,Percent Effect,"30.3 µM, […]",12.08%
Cc1ccc(CN2CCOC(c3cnccn3)C2)s1 (stereo not given),Percent Effect,"30.3 µM, […]",57.91%
Cc1ccc(CN2CCCC(c3cnccn3)C2)s1 (stereo not given),Percent Effect,"30.3 µM, […]",27.06%
COc1ccc(CNC(C)c2ccc(Cl)c(Cl)c2)c(OC)c1OC (stereo not given),Percent Effect,"30.3 µM, […]",55.53%
COc1ccc(CNC(C)c2ccc(Cl)cc2)c(OC)c1OC (stereo not given),Percent Effect,"30.3 µM, […]",11.12%
COc1ccc(CNC(C)c2cccc(Cl)c2)c(OC)c1OC (stereo not given),Percent Effect,"30 µM, 30.03 µM",25.49%
Cc1sc2nc(C(F)(F)F)nc(N3CCN(C)CC3)c2c1C,Percent Effect,"30.3 µM, […]",9.999%
Cc1sc2nc(CCN)nc(N3CCS(=O)(=O)CC3)c2c1C,Percent Effect,"30.3 µM, […]",0.7518%
Cc1sc2nc(CCN)nc(N3CC(N4CCCCC4)C3)c2c1C,Percent Effect,"30.3 µM, […]",85.94%
CCOC(=O)N1CCN(c2nc(CCN)nc3sc(C)c(C)c23)CC1,Percent Effect,"30.3 µM, […]",81.77%
Cc1sc2nc(CCN)nc(N3CCC(N4CCCC4)CC3)c2c1C,Percent Effect,"30.3 µM, […]",27.1%
Cc1sc2nc(CCN)nc(N3CCN(S(C)(=O)=O)CC3)c2c1C,Percent Effect,"30.3 µM, […]",-0.9568%
Cc1ccc(NC(=O)N2CCOC(C)(c3cnn(C)c3)C2)c(C)c1 (stereo not given),Percent Effect,"30.3 µM, […]",12.13%
Cc1nn(C)c(C)c1S(=O)(=O)N(C)Cc1nn(C)c(Cl)c1Cl,Percent Effect,"30.3 µM, […]",1.519%
Cc1cn2c(n1)CCC(NC(=O)c1oc(Br)cc1C)C2 (stereo not given),Percent Effect,30 µM,33.37%
N#Cc1ccc(N2CC3(CCN(c4nccs4)C3)C2)nc1.O=CO.O=CO,Percent Effect,"30.3 µM, […]",9.16%
O=C1CC2(CCCC2)CN1CCOc1ccc(F)cc1,Percent Effect,"30.3 µM, […]",12.36%
CCN1CC2(CCC1=O)CCN(CCOc1ccc(F)cc1)CC2,Percent Effect,"30.3 µM, […]",19.57%
CCN1CC2(CCN(CCOc3ccc(F)cc3)CC2)CC1=O,Percent Effect,"30.3 µM, […]",52.2%
Cn1cc(C(=O)OC2CN(c3nc4c(C(F)(F)F)cccc4s3)C2)nn1,Percent Effect,"30.3 µM, […]",15.05%
Cc1ccc(C(=O)NCC(O)CN2CCCC2=O)cc1Cl (stereo not given),Percent Effect,"30.3 µM, […]",-2.277%
O=C(NCCc1c[nH]cn1)C1CCCN(C2CCOCC2)C1 (stereo not given),Percent Effect,"30.3 µM, […]",-4.763%
Cc1csc(CCNC(=O)C2CCCN(C3CCOCC3)C2)n1 (stereo not given),Percent Effect,"30.3 µM, […]",-3.021%
Cn1c(CCNC(=O)C2CCCN(C3CCOCC3)C2)n[nH]c1=O (stereo not given),Percent Effect,"30.3 µM, […]",60.82%
CC(C)c1nc(CN(C)C(=O)C2CC(=O)N(Cc3ccncc3)C2)cs1 (stereo not given),Percent Effect,"30.3 µM, […]",1.333%
Cn1ccnc1CN1CCC2(CC1)CC(NC(=O)c1ccccn1)CO2.O=C(O)C(F)(F)F (stereo not given),Percent Effect,"30 µM, 30.03 µM",2.919%
O=C(NC1COC2(CCN(Cc3ccccn3)CC2)C1)c1ccccn1.O=C(O)C(F)(F)F (stereo not given),Percent Effect,"30 µM, 30.03 µM",99.23%
Cc1nc(C(=O)N(C)C)nn1-c1ccccc1C(C)C,Percent Effect,"30.3 µM, […]",17.02%
CCN1CC2(CC1=O)CN(Cc1cnn(C)c1)CCN(C(C)=O)C2.O=C(O)C(F)(F)F (stereo not given),Percent Effect,"30 µM, 30.03 µM",8.348%
O=C(NCCc1ccccc1)C1CCC(Cn2cnnn2)CC1 (stereo not given),Percent Effect,"30 µM, 30.03 µM",4.824%
COCC(=O)N1CCN(S(=O)(=O)c2cccs2)[C@H]2CS(=O)(=O)C[C@H]21,Percent Effect,"30.3 µM, […]",-6.326%
CCC(=O)N1CCN(S(=O)(=O)c2cccc(F)c2)[C@H]2CS(=O)(=O)C[C@H]21,Percent Effect,"30.3 µM, […]",19.41%
COCC(=O)N1CCN(S(=O)(=O)c2ccccc2)[C@H]2CS(=O)(=O)C[C@H]21,Percent Effect,"30.3 µM, […]",50.92%
CS(=O)(=O)CC(=O)N1C[C@@H]2COC[C@]2(c2nnc(C3CC3)o2)C1,Percent Effect,"30 µM, 30.03 µM",6.501%
COc1cccc2c1ccn2CCC(=O)Nc1c2c(nn1C)CSC2,Percent Effect,"30.3 µM, […]",-9.12%
CCN(CC)C(=O)CS(=O)(=O)c1cc(OC)c(OC)cc1C,Percent Effect,"30.3 µM, […]",-79.93%
N#Cc1c(F)cccc1N1CCN(C(=O)Nc2nncs2)CC1,Percent Effect,"30.3 µM, […]",50.08%
N#Cc1c(F)cccc1N1CCC(C(=O)Nc2nccs2)CC1,Percent Effect,"30.3 µM, […]",8.432%
N#Cc1c(F)cccc1N1CCCC(C(=O)Nc2nncs2)C1 (stereo not given),Percent Effect,"30.3 µM, […]",39.68%
COCCN(Cc1ccccc1)Cc1nc(-c2ccsc2)no1,Percent Effect,"30.3 µM, […]",22.89%
CCN1CCN(C(C)(C)CNc2nc(C)cc(C3CCC3)n2)CC1,Percent Effect,"30.3 µM, […]",54.39%
Cc1cc(C2CCC2)nc(NCC(C)(C)N2CCOCC2)n1,Percent Effect,"30.3 µM, […]",23.38%
Cc1cc(C2CCC2)nc(NCC(C)(C)N2CCCC2)n1,Percent Effect,"30.3 µM, […]",9.291%
CCc1nc(C)c([C@H]2CN(C)C[C@@H]2C(=O)NCCc2cnccn2)[nH]1,Percent Effect,"30 µM, 30.03 µM",23.64%
CCNC(=O)NC(=O)CN1CCOC(c2ccccc2Cl)C1 (stereo not given),Percent Effect,"30.3 µM, […]",7.788%
CN(C)CCNc1cc(-c2ncccn2)c2cc[nH]c2n1,Percent Effect,"30.3 µM, […]",4.01%
COc1ccc2c(c1)Cc1c-2nc(N)c(C#N)c1C1CCOC1 (stereo not given),Percent Effect,"30.3 µM, […]",63.86%
N#Cc1c(N)nc2c(c1C1CCOC1)CCc1cc(O)ccc1-2 (stereo not given),Percent Effect,"30.3 µM, […]",-89.94%
COc1ccc2c(c1OC)Cc1c-2nc(N)c(C#N)c1C1CCOC1 (stereo not given),Percent Effect,"30.3 µM, […]",11.41%
Cc1nn(C)c(N(C)C)c1CNCc1cccc(OCCN(C)C)c1,Percent Effect,"30 µM, 30.03 µM",-13.13%
COc1ccccc1CN(C)C(=O)CN1CC(n2nc(C)cc2C)C1,Percent Effect,"30.3 µM, […]",72.41%
Cc1cc(C)n(C2CN(CC(=O)N(C)Cc3ccco3)C2)n1,Percent Effect,"30.3 µM, […]",-0.4731%
COc1cccc(CN(C)C(=O)CN2CC(n3nc(C)cc3C)C2)c1,Percent Effect,"30 µM, 30.03 µM",4.207%
CC(=O)N1CCC(N2CC[C@H](c3nc4cc(C)ccc4o3)C2)CC1,Percent Effect,"30.3 µM, […]",22.67%
CCn1nc(C)c2ncnc(NCC(=O)N3CCOCC3)c21,Percent Effect,"30 µM, 30.03 µM",13.04%
CCN(CC)C(=O)Cn1ccc2cc(NC(=O)NC3CC3)ccc21,Percent Effect,30 µM,18.91%
O=C(c1cnccn1)N1CC[C@H]2[C@@H]1CCC(=O)N2c1cccnc1,Percent Effect,"30.3 µM, […]",69.01%
Cc1ccoc1C(=O)N1CC[C@H]2[C@@H]1CCC(=O)N2c1cccnc1.O=C(O)C(F)(F)F,Percent Effect,"30.3 µM, […]",3.255%
Cc1ccc(C(=O)N2CC[C@H]3[C@@H]2CCC(=O)N3c2cccnc2)o1.O=C(O)C(F)(F)F,Percent Effect,"30.3 µM, […]",56.88%
Cc1cnc(N2CC[C@H]3[C@@H]2CCC(=O)N3c2ccccc2)nc1.O=C(O)C(F)(F)F,Percent Effect,"30.3 µM, […]",39.44%
O=C(c1cccs1)N1CC[C@H]2[C@@H]1CCC(=O)N2c1cccnc1,Percent Effect,"30.3 µM, […]",-14.6%
Cc1cnc(C(=O)N2CC[C@H]3[C@@H]2CCC(=O)N3c2cccnc2)cn1.O=C(O)C(F)(F)F,Percent Effect,"30.3 µM, […]",26.72%
O=C(O)C(F)(F)F.O=C1CC[C@H]2[C@H](CCN2c2ncccn2)N1c1ccccc1,Percent Effect,"30.3 µM, […]",50.79%
O=C(O)C(F)(F)F.O=C1CC[C@H]2[C@H](CCN2c2ncc(F)cn2)N1c1ccccc1,Percent Effect,"30.3 µM, […]",36.83%
O=C(c1cscn1)N1CC[C@H]2[C@@H]1CCC(=O)N2c1ccccc1,Percent Effect,"30.3 µM, […]",4.628%
